This is part of a sample that, as a whole, favours compounds with a hit. Of some 83,000 tested, about 20% had one in any assay.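 Assay: single dose, 48 h. Readout: percent growth (0 = no net growth; negative = cell death). Active: <10.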 Active and inactive are the calls of the source.
Columns and labels:
Experiment in all cases: NCI-60 one-dose screen, 48 h (100 = growth as untreated, 0 = no growth, -100 = all killed)
Conditions in all cases: 10 µM unless noted
[1] = system: NCI-H23 lung
[2] = system: NCI-H226 lung
[3] = system: NCI-H322M lung
[4] = system: HOP-62 NSCLC
[5] = system: NCI-H460 lung
[6] = system: HOP-92 NSCLC
[7] = system: NCI-H522 lung
[8] = system: A549/ATCC NSCLC
[9] = system: 786-0 renal
[10] = system: COLO 205 colon
[11] = system: DU-145 prostate
[12] = system: K-562 leukemia
[13] = system: MALME-3M melanoma
[14] = system: MDA-MB-231 breast
[15] = system: RXF 393 renal
[16] = system: SF-268 CNS
[17] = system: SF-295 CNS
[18] = system: SF-539 CNS
[19] = system: UACC-257 melanoma
[20] = system: M14 melanoma

Measured: growth

COc1ccc(C(=O)c2cc(C)c(OC)c(C)c2)cc1OC(=O)CCl
active: [5] 6.67% | [7] -40.2% | [10] 9.62% | [11] 9.37% | [12] 4.66% | [18] -26.1% | [20] 0.344%
inactive: [1] 29.1% | [2] 52.8% | [3] 42.7% | [4] 17.8% | [6] 96.5% | [8] 14.6% | [9] 16.2% | [13] 63.1% | [14] 22.9% | [15] 37.7% | [16] 27.6% | [17] 11.8% | [19] 56.8%

O=C(N=Nc1c(Cl)c(O)c2ccccc2c1O)C(=O)Nc1cccc(C(F)(F)F)c1
active: [7] 8.55% | [11] -38.7%
inactive: [1] 71.5% | [2] 88.5% | [3] 63.4% | [4] 47.9% | [5] 79.8% | [6] 79.2% | [8] 87.1% | [9] 90.3% | [10] 47.3% | [12] 57.6% | [13] 10.7% | [14] 56.6% | [15] 81.5% | [16] 68.2% | [17] 41.1% | [18] 102% | [19] 100% | [20] 32.8%

C/C(=N\NC(=S)Nc1ccccc1)c1ccccn1
inactive: [1] 59.8% | [2] 21.3% | [3] 20.9% | [4] 41.4% | [5] 17.3% | [6] 37.1% | [7] 12.6% | [8] 45.7% | [9] 32.6% | [10] 25.6% | [11] 57.5% | [12] 23.6% | [13] 31.3% | [14] 30.8% | [15] 12.2% | [16] 43.3% | [18] 19.6% | [19] 17.6% | [20] 24.1%

C#CC[C@@H]1C[C@]2(C)[C@H]3CC=C4[C@H]5[C@@H](C)[C@H](C)CC[C@]5(C(=O)NCCCCCCCCN)CC[C@@]4(C)[C@]3(C)CC[C@H]2C(C)(C)[C@H]1OC(C)=O
inactive: [1] 79.3% | [2] 94.6% | [3] 80.4% | [4] 104% | [6] 53.1% | [8] 46.5% | [9] 80.6% | [11] 41.8% | [13] 66% | [14] 56% | [15] 70.4% | [16] 92.9% | [18] 83.8% | [19] 100% | [20] 29.3%
active: [5] -63.8% | [7] -1.25% | [10] -23.4% | [12] -23.4%

N#Cc1c(N)c(C(=O)c2ccc3c(c2)OCCO3)n2c1CCCC2
active: [7] -33.3% | [12] 0.198% | [13] -8.49%
inactive: [1] 42.7% | [2] 81.7% | [3] 25.3% | [4] 35.4% | [5] 15.9% | [6] 64.4% | [8] 34.5% | [9] 53% | [10] 14.9% | [11] 45.2% | [14] 52.3% | [15] 31.4% | [16] 36.9% | [18] 24.2% | [19] 45.9% | [20] 19.4%

C/C(CC(=O)NNc1ccc([N+](=O)[O-])cc1)=N\Nc1ccc([N+](=O)[O-])cc1
inactive: [1] 87.5% | [2] 96.2% | [3] 71.7% | [4] 83% | [5] 27.9% | [6] 90.5% | [7] 60.8% | [8] 56.1% | [9] 55.3% | [10] 48.8% | [11] 62.1% | [12] 12.9% | [13] 93.4% | [14] 47% | [15] 118% | [16] 83.8% | [18] 68.2% | [19] 99.6% | [20] 25.5%

C=CCn1c(SCC(=O)Nc2ccc(C(=O)/C=C/c3ccc(Cl)cc3)cc2)nnc1-c1ccc(Cl)cc1
inactive: [1] 82.8% | [2] 83.1% | [3] 110% | [4] 78.2% | [5] 99.5% | [6] 91% | [7] 68.4% | [8] 73.8% | [9] 93.9% | [10] 98.3% | [11] 100% | [12] 72.5% | [13] 93.2% | [14] 86.4% | [15] 99.9% | [16] 82.7% | [18] 99.2% | [19] 99% | [20] 95.5%

O=NN(CC(=O)NNc1ccccc1)CC(=O)NNc1ccccc1
inactive: [1] 103% | [2] 85.9% | [3] 85% | [4] 87.8% | [5] 66.2% | [6] 88.5% | [7] 52% | [8] 65.9% | [9] 90.9% | [10] 68.6% | [11] 68.7% | [12] 11.8% | [13] 102% | [14] 58.7% | [15] 84.9% | [16] 59.7% | [18] 72% | [19] 95.4% | [20] 33.1%

Nc1nc(N)c2cc(Sc3ccc(Cl)cc3)ccc2n1
inactive: [1] 33.6% | [2] 48.9% | [3] 27.7% | [4] 53.1% | [5] 13.4% | [7] 21% | [8] 15.2% | [9] 28% | [11] 29.7% | [13] 56.7% | [14] 31.3% | [15] 42.4% | [16] 31.1% | [18] 35% | [19] 40.1% | [20] 27.8%
active: [6] 6.59% | [10] -45.6% | [12] 4.88%

C=CCn1c(SCC(=O)Nc2ccc(/C(C)=N\O)cc2)nnc1-c1cc(-c2ccccc2)nc2ccccc12
inactive: [1] 38.9% | [2] 65.4% | [3] 69.2% | [4] 67.9% | [5] 52.1% | [6] 99.5% | [7] 41.6% | [8] 43.9% | [9] 45.2% | [10] 64.2% | [11] 75% | [12] 27.6% | [13] 96.3% | [14] 58.3% | [15] 68.8% | [16] 62.8% | [18] 50.6% | [19] 75.6% | [20] 34%

Fc1cnccc1-c1nc2ccc3[nH]ncc3c2c2c1CCCC2
active: [15] -23.9% | [18] 5.76%
inactive: [1] 31.9% | [2] 30% | [3] 29.5% | [4] 21% | [5] 25.8% | [6] 40.7% | [7] 18.8% | [8] 14.6% | [9] 28.1% | [10] 17.6% | [11] 24.1% | [12] 30.9% | [13] 44.2% | [14] 51.2% | [16] 31.9% | [19] 63% | [20] 26%

CCN(CC)CCC(CNc1ccnc2cc(Cl)ccc12)c1ccc(O)cc1 (stereo unspecified)
active: [20] 6.04%
inactive: [1] 91.3% | [2] 102% | [3] 72.7% | [4] 87.4% | [5] 54.2% | [6] 53.3% | [7] 97.9% | [8] 97.8% | [9] 92.3% | [10] 71.5% | [11] 91.4% | [12] 10.6% | [13] 93.5% | [14] 74.1% | [15] 52.5% | [16] 69.5% | [18] 88.4% | [19] 93.4%

COc1cc(NC(C)CCCN)c2ncccc2c1Sc1ccc(Cl)cc1 (stereo unspecified)
active: [10] -77.4% | [12] -33.2%
inactive: [1] 86% | [2] 76.1% | [3] 77% | [4] 67.7% | [5] 10.1% | [6] 15.2% | [7] 75.4% | [8] 59.1% | [9] 63.7% | [11] 76.3% | [13] 82.4% | [14] 36% | [15] 57.9% | [16] 70.5% | [18] 75.9% | [19] 65.1% | [20] 27.5%

C#CC[C@@H]1C[C@]2(C)[C@H]3CC=C4[C@H]5[C@@H](C)[C@H](C)CC[C@]5(C(=O)NCCCCN)CC[C@@]4(C)[C@]3(C)CC[C@H]2C(C)(C)[C@H]1OC(C)=O
inactive: [1] 94.8% | [2] 87.1% | [3] 92.4% | [4] 89.2% | [6] 44.1% | [7] 81.7% | [8] 72.6% | [9] 79.9% | [11] 58.6% | [13] 98.9% | [14] 39.5% | [15] 56.4% | [16] 69.8% | [18] 84.7% | [19] 115% | [20] 66.6%
active: [5] 1.45% | [10] 6.68% | [12] -26.6%

COc1cccc(/C=N/N=C(N)N)c1
inactive: [1] 103% | [2] 98.3% | [3] 114% | [4] 104% | [5] 111% | [6] 91.1% | [7] 97.4% | [8] 102% | [9] 117% | [10] 109% | [11] 102% | [12] 94.5% | [13] 111% | [14] 91.4% | [15] 106% | [16] 101% | [18] 84.5% | [19] 97.1% | [20] 93.8%

N=c1n(Cc2ccccc2)c(N)cc(=O)n1Cc1ccccc1
inactive: [1] 12.7% | [3] 26.5% | [4] 26.7% | [6] 99.5% | [7] 10.1% | [9] 19.2% | [10] 66.8% | [12] 21% | [13] 23.3% | [14] 83% | [18] 12.5% | [19] 43.8% | [20] 84.6%
active: [2] 5.6% | [5] -25% | [8] -47.2% | [11] -19.6% | [15] -15.5% | [16] 2.59%

— PubChem BioAssay (NCI)
